# Publication PMC7862700, “An all-to-all approach to the identification of sequence-specific readers for epigenetic DNA modifications on cytosine”
# Experiments:
# Test in all cases: DAPPL (digital affinity profiling via proximity ligation, sequencing); 10 mM Tris-HCl pH 7.5, 50 mM NaCl, 1 mM DTT, 4% glycerol, room temperature, 30 min; GST-TFs on glutathione beads, 16-mer random dsDNA library, 0.1% formaldehyde crosslink after washing; high values mean tight binding
# [1] = target: T1, FEV (Homo sapiens, UniProt Q99581 1-238); conditions: protein: recombinant; tags: N-terminal GST; dsDNA, one strand shown
# T1 sequence: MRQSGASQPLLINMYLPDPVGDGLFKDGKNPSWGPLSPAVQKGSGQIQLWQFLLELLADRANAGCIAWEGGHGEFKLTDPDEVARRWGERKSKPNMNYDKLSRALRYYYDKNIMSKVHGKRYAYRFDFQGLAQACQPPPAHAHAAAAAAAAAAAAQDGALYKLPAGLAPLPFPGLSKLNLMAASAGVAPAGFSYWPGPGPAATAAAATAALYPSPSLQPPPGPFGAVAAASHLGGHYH
# Summary of the method: (§1)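 Human transcription factors were made in yeast as GST fusions, captured on glutathione beads and barcoded with DNA. With a tag-only sample included, the pool was incubated with 200 nmole of a random double-stranded 16-mer DNA library in Tris/NaCl/DTT/glycerol buffer at room temperature for 30 min, then crosslinked with 0.1% formaldehyde after washing, ligated by proximity, amplified and sequenced. For binding signal, each hexamer's read frequency for a factor is divided by its frequency for the tag-only sample.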
# [2] = target: ETV5 (Homo sapiens, UniProt P41161 1-510); conditions: protein: recombinant; tags: N-terminal GST; dsDNA, one strand shown
# Summary of the method: as §1
# [3] = target: HSF1 (Homo sapiens, UniProt Q00613 1-529); conditions: protein: recombinant; tags: N-terminal GST; chain copies: 3; dsDNA, one strand shown
# Summary of the method: as §1
# [4] = target: T2, SPIC (Homo sapiens, UniProt Q8N5J4 1-248); conditions: protein: recombinant; tags: N-terminal GST; dsDNA, one strand shown
# T2 sequence: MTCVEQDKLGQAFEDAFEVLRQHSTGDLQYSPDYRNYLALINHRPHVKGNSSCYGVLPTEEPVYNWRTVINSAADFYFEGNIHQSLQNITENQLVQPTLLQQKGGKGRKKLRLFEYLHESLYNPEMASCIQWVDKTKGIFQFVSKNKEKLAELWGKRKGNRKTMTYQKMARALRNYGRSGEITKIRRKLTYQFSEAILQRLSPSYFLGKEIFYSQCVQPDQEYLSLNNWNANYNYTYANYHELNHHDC
# Summary of the method: as §1
# [5] = target: ELF4 (Homo sapiens, UniProt Q99607 1-663); conditions: protein: recombinant; tags: N-terminal GST; dsDNA, one strand shown
# Summary of the method: as §1
# [6] = target: T3, ELK4 (Homo sapiens, UniProt P28324-2 1-405); conditions: protein: recombinant; tags: N-terminal GST; dsDNA, one strand shown
# T3 sequence: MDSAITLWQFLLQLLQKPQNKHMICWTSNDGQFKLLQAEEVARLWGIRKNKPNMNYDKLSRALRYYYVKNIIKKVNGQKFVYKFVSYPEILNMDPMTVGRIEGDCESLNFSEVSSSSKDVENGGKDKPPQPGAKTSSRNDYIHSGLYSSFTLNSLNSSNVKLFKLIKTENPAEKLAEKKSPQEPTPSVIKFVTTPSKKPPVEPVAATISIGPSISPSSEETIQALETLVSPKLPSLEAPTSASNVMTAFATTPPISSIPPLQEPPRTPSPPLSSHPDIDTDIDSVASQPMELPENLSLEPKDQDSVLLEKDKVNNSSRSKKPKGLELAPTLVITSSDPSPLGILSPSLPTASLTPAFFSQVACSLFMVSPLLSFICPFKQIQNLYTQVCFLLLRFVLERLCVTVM
# Summary of the method: as §1
# [7] = target: T4, ETV2 (Homo sapiens, UniProt O00321 1-342); conditions: protein: recombinant; tags: N-terminal GST; dsDNA, one strand shown
# T4 sequence: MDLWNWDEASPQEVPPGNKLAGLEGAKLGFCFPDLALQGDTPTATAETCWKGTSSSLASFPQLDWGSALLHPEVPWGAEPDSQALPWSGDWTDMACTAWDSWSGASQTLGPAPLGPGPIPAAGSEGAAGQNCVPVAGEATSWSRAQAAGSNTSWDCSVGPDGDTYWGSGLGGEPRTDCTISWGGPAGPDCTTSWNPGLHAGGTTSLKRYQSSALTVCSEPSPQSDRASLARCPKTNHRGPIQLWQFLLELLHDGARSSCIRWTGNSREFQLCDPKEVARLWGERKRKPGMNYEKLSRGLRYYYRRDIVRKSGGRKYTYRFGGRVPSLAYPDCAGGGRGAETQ
# Summary of the method: as §1
# [8] = target: T5, ELF3 (Homo sapiens, UniProt P78545 1-371); conditions: protein: recombinant; tags: N-terminal GST; dsDNA, one strand shown
# T5 sequence: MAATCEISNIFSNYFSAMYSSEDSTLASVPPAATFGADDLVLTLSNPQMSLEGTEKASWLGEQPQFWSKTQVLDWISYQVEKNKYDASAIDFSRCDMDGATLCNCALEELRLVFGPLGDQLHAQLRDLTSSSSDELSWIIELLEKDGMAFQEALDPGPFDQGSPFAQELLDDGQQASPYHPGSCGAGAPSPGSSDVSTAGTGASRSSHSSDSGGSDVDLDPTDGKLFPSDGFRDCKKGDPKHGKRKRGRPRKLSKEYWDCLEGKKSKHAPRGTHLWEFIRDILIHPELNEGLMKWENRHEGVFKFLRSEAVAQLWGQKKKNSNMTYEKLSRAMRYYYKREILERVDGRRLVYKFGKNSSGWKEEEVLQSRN
# Summary of the method: as §1
# [9] = target: CRX (Homo sapiens, UniProt O43186 1-299); conditions: protein: recombinant; tags: N-terminal GST; dsDNA, one strand shown
# Summary of the method: as §1
# [10] = target: ETV1 (Homo sapiens, UniProt P50549 1-477); conditions: protein: recombinant; tags: N-terminal GST; dsDNA, one strand shown
# Summary of the method: as §1
# [11] = target: T6, ERF (Homo sapiens, UniProt P50548 1-548); conditions: protein: recombinant; tags: N-terminal GST; dsDNA, one strand shown
# T6 sequence: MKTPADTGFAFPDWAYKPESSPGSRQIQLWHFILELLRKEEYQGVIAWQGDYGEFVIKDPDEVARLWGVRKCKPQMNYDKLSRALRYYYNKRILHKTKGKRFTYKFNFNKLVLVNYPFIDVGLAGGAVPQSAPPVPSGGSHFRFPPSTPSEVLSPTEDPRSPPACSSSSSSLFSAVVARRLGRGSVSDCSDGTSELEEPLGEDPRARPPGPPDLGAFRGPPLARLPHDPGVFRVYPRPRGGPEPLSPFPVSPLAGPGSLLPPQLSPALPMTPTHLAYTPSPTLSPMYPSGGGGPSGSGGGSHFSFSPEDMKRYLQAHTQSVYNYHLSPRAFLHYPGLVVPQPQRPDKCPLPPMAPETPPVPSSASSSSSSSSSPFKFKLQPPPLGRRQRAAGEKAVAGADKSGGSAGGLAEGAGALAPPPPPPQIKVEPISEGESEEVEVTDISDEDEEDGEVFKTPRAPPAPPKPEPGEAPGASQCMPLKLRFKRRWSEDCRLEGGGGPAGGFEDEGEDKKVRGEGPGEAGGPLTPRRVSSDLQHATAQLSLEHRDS
# Summary of the method: as §1
# [12] = target: T7, ETV3L (Homo sapiens, UniProt Q6ZN32 1-361); conditions: protein: recombinant; tags: N-terminal GST; dsDNA, one strand shown
# T7 sequence: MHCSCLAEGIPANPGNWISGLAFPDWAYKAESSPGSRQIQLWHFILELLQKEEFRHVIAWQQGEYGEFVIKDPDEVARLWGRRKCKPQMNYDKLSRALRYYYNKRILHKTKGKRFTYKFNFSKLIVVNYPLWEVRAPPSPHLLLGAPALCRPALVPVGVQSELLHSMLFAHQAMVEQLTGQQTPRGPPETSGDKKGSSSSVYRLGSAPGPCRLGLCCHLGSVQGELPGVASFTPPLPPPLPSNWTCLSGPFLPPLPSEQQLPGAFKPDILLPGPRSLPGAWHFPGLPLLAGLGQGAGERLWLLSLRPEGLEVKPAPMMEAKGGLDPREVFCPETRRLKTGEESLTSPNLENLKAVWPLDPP
# Summary of the method: as §1
# [13] = target: T8, ETS2 (Homo sapiens, UniProt P15036 1-469); conditions: protein: recombinant; tags: N-terminal GST; dsDNA, one strand shown
# T8 sequence: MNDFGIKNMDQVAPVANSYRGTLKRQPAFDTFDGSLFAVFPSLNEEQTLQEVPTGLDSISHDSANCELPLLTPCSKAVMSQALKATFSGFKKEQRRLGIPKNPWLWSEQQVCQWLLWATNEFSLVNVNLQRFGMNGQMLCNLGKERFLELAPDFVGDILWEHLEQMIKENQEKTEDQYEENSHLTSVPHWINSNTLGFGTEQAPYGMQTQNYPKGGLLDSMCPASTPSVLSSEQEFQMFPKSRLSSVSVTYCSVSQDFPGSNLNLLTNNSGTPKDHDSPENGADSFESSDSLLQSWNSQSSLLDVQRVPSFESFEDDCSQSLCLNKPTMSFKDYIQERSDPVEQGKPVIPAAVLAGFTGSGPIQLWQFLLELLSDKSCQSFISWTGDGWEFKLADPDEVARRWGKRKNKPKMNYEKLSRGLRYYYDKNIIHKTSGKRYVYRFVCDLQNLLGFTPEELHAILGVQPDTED
# Summary of the method: as §1
# [14] = target: T9, SPDEF (Homo sapiens, UniProt O95238 1-335); conditions: protein: recombinant; tags: N-terminal GST; dsDNA, one strand shown
# T9 sequence: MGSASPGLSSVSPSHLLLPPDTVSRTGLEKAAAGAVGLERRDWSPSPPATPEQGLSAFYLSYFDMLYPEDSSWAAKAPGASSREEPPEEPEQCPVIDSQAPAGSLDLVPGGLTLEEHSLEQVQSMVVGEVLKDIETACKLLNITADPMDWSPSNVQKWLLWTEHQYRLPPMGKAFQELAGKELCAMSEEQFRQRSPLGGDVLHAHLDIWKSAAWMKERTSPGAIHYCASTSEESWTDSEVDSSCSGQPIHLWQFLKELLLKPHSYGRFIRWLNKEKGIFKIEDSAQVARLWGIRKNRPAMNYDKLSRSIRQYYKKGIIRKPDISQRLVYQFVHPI
# Summary of the method: as §1
# [15] = target: T10, ETV7 (Homo sapiens, UniProt Q9Y603 1-341); conditions: protein: recombinant; tags: N-terminal GST; dsDNA, one strand shown
# T10 sequence: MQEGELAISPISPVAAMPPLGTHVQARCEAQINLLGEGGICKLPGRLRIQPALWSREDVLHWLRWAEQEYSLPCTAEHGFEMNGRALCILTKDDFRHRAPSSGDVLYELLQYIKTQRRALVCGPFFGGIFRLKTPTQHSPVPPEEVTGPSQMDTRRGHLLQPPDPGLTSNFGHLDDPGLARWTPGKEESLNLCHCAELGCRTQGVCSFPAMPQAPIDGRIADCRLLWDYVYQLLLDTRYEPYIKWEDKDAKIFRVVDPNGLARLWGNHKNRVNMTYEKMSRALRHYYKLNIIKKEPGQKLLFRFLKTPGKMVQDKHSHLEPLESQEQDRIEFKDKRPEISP
# Summary of the method: as §1
# [16] = target: T11, ELF5 (Homo sapiens, UniProt Q9UKW6-2 1-255); conditions: protein: recombinant; tags: N-terminal GST; dsDNA, one strand shown
# T11 sequence: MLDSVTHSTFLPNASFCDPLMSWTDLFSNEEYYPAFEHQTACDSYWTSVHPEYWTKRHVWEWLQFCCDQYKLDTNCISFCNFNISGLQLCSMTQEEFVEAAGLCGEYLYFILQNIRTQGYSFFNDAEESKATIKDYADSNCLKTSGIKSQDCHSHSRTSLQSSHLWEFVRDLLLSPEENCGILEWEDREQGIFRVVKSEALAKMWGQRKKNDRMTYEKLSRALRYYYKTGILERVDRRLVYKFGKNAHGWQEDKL
# Summary of the method: as §1
# [17] = target: T12, ETV3 (Homo sapiens, UniProt P41162-2 1-143); conditions: protein: recombinant; tags: N-terminal GST; dsDNA, one strand shown
# T12 sequence: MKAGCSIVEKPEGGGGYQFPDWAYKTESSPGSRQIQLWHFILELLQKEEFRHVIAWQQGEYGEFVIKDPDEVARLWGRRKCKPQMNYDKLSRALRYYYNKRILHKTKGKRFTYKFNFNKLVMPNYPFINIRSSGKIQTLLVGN
# Summary of the method: as §1
# [18] = target: ETV6 (Homo sapiens, UniProt P41212 1-452); conditions: protein: recombinant; tags: N-terminal GST; dsDNA, one strand shown
# Summary of the method: as §1
# Sequence of ELF4 (Q99607 whole entry): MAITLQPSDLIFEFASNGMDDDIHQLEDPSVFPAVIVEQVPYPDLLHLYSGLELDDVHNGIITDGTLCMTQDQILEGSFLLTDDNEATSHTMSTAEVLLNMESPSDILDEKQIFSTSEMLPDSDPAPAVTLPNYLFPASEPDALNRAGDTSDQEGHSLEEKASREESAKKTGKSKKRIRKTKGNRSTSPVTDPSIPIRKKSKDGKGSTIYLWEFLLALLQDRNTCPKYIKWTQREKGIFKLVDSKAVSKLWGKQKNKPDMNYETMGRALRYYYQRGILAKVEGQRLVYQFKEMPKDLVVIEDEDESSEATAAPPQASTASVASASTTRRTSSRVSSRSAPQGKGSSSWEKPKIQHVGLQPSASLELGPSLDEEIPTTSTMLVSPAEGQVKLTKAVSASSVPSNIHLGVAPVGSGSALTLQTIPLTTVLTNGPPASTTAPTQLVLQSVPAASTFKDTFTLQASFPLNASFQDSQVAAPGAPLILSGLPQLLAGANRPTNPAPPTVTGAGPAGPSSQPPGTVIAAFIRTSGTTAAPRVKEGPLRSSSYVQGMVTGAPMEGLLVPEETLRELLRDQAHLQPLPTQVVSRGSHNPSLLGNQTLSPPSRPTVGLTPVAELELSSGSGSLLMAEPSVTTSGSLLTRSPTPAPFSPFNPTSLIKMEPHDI
# Sequence of ETV5 (P41161 whole entry): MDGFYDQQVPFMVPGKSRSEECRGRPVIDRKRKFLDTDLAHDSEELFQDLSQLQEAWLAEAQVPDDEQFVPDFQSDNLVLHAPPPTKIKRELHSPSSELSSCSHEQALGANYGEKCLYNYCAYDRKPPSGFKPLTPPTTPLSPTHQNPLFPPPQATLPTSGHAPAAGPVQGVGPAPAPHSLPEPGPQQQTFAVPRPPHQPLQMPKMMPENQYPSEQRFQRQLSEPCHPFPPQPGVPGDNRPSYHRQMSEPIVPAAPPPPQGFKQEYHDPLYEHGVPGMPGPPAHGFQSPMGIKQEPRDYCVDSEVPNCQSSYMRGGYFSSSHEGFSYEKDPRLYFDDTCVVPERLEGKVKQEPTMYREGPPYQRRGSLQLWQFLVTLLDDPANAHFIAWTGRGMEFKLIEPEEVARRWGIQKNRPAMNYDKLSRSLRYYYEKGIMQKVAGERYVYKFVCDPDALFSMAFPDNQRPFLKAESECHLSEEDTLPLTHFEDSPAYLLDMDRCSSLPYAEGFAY
# Sequence of ETV6 (P41212 whole entry): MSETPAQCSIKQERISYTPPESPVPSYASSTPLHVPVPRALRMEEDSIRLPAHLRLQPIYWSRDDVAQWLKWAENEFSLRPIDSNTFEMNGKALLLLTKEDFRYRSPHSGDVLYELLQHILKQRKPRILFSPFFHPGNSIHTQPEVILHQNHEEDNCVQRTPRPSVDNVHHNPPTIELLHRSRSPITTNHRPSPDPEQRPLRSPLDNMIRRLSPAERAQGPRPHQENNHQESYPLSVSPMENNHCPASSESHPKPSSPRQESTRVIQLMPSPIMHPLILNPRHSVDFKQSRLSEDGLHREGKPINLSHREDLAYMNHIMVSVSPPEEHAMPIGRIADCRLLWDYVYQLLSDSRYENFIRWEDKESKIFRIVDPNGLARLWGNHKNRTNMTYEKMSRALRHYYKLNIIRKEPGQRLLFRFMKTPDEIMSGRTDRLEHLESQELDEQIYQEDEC
# Sequence of HSF1 (Q00613 whole entry): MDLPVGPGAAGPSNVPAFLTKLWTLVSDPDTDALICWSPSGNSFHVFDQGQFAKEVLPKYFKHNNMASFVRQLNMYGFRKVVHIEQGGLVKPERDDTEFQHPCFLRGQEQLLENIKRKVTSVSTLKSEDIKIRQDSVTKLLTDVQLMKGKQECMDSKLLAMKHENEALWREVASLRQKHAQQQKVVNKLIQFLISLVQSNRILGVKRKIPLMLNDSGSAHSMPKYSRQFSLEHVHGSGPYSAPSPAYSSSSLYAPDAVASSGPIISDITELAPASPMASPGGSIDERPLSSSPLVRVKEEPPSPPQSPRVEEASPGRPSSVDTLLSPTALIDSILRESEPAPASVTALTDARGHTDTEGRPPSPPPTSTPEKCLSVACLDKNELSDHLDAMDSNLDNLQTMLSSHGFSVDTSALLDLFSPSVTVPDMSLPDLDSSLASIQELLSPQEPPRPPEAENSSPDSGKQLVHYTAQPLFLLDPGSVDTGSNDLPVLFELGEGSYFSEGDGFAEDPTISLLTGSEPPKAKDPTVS
# Sequence of CRX (O43186 whole entry): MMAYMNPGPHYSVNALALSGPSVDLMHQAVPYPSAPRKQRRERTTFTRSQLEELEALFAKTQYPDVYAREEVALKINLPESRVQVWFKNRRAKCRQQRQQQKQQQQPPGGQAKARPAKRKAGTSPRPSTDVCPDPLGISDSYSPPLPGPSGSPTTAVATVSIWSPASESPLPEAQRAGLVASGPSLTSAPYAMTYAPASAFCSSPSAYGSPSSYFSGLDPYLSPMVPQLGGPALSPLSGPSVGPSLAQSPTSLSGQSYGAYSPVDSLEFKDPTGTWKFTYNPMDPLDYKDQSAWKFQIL
# Sequence of ETV1 (P50549 whole entry): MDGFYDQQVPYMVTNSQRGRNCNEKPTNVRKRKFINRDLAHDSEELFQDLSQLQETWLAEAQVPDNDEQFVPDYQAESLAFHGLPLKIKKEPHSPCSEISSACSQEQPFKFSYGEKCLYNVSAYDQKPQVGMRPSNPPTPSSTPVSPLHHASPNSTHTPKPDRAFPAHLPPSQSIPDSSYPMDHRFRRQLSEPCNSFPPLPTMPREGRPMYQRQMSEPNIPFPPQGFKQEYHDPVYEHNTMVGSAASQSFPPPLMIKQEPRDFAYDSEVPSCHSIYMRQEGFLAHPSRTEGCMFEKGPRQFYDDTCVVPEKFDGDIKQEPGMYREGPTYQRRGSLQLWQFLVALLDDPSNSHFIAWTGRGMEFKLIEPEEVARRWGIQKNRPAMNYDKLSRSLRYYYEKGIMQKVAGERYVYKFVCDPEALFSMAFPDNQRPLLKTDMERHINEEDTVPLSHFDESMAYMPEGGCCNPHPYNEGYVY
sequence,measurement,setting,value
ATCACC,binding signal,[1],"1.09 fold enrichment (6-mer frequency, TF over GST control)"
same,binding signal,[2],"1.11 fold enrichment (6-mer frequency, TF over GST control)"
same,binding signal,[3],"1.05 fold enrichment (6-mer frequency, TF over GST control)"
same,binding signal,[4],"1.1 fold enrichment (6-mer frequency, TF over GST control)"
same,binding signal,[5],"1.22 fold enrichment (6-mer frequency, TF over GST control)"
same,binding signal,[6],"1.07 fold enrichment (6-mer frequency, TF over GST control)"
same,binding signal,[7],"1.03 fold enrichment (6-mer frequency, TF over GST control)"
same,binding signal,[8],"1.17 fold enrichment (6-mer frequency, TF over GST control)"
same,binding signal,[9],"1.14 fold enrichment (6-mer frequency, TF over GST control)"
same,binding signal,[10],"1.1 fold enrichment (6-mer frequency, TF over GST control)"
same,binding signal,[11],"1.13 fold enrichment (6-mer frequency, TF over GST control)"
same,binding signal,[12],"1.17 fold enrichment (6-mer frequency, TF over GST control)"
same,binding signal,[13],"1.05 fold enrichment (6-mer frequency, TF over GST control)"
same,binding signal,[14],"1.12 fold enrichment (6-mer frequency, TF over GST control)"
same,binding signal,[15],"1 fold enrichment (6-mer frequency, TF over GST control)"
same,binding signal,[16],"1.01 fold enrichment (6-mer frequency, TF over GST control)"
same,binding signal,[17],"1.12 fold enrichment (6-mer frequency, TF over GST control)"
same,binding signal,[18],"1.06 fold enrichment (6-mer frequency, TF over GST control)"
